Publication PMC11024108

Columns and labels:
[1] = molecular target: Histone H2A type 1-J (UniProt Q99878); test: cross-link between two proteins; cross-linking mass spectrometry
[2] = molecular target: Large ribosomal subunit protein uL1 (UniProt P62906); test: as above
[3] = molecular target: Histone H2B type 1-M (UniProt Q99879); test: as above
[4] = molecular target: Actin-related protein 2/3 complex subunit 2 (UniProt Q9CVB6); test: as above
[5] = molecular target: Histone H4 (UniProt P62805); test: as above
[6] = molecular target: Dihydropyrimidinase-related protein 1 (UniProt P97427); test: as above
[7] = molecular target: Dihydropyrimidinase-related protein 3 (UniProt Q62188); test: as above
[8] = molecular target: Large ribosomal subunit protein mL53 (UniProt Q96EL3); test: as above
[9] = molecular target: Histone H1.2 (UniProt P16403); test: as above
Chain of Histone H1.2 (P16403 whole entry): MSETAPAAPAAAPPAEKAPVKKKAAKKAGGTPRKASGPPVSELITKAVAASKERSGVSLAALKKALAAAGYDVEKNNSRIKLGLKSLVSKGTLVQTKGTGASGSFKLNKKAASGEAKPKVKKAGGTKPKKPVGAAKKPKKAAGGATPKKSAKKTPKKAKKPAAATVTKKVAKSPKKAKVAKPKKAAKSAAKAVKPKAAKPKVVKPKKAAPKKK

[10] = molecular target: Large ribosomal subunit protein eL20 (UniProt Q02543); test: as above
[11] = molecular target: T1, Serine/arginine-rich splicing factor 7 (UniProt Q16629); test: as above
T1 sequence: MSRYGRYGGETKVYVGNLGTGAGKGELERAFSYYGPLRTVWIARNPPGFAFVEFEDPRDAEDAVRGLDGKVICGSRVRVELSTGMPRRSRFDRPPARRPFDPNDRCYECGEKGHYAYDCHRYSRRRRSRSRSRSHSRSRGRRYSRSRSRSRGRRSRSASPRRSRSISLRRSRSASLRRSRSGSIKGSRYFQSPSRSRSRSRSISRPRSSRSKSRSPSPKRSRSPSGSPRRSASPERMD

[12] = molecular target: Small ribosomal subunit protein eS8 (UniProt P62241); test: as above
[13] = molecular target: AP-2 complex subunit beta (UniProt P63010); test: as above
[14] = molecular target: AP-1 complex subunit beta-1 (UniProt Q10567); test: cross-link between two proteins; co-fractionation; cross-linking mass spectrometry
Chain of AP-1 complex subunit beta-1 (Q10567 whole entry, one chain of several): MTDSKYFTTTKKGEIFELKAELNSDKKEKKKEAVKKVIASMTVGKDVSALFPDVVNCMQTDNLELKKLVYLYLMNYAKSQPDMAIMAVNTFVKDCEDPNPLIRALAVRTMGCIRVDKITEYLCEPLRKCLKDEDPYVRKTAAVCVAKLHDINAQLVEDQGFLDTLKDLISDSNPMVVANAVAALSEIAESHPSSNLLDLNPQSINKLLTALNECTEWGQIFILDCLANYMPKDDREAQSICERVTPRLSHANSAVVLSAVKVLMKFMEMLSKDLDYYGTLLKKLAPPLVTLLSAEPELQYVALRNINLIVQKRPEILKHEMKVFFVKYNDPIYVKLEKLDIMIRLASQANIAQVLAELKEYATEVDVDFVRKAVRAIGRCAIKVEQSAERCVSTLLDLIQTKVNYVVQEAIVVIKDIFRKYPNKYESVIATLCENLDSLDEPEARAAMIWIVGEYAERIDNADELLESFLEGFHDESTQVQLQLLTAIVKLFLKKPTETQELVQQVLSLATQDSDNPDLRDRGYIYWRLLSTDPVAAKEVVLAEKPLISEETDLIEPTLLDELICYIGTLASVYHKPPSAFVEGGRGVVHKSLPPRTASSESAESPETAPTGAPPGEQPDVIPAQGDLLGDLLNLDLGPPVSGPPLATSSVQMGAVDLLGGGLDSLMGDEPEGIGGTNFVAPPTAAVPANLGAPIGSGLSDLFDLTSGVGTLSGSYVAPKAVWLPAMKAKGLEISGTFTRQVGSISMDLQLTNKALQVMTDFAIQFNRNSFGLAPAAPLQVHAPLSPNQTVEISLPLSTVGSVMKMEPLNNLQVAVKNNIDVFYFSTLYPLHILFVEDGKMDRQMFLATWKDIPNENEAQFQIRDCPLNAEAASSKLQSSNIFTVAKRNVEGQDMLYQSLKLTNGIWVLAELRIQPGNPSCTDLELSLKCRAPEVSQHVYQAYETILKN

[15] = molecular target: Actin, cytoplasmic 2 (UniProt P63261); test: cross-link between two proteins; cross-linking mass spectrometry
[16] = molecular target: Epsin-1 (UniProt Q9Y6I3); test: as above
[17] = molecular target: Ubiquitin-like protein NEDD8 (UniProt Q15843); test: as above
[18] = molecular target: Beta-synuclein (UniProt Q91ZZ3); test: as above
[19] = molecular target: Large ribosomal subunit protein eL24 (UniProt P83731); test: as above
[20] = molecular target: Complex III assembly factor LYRM7 (UniProt Q5U5X0); test: cross-linking mass spectrometry
[21] = molecular target: Malate dehydrogenase, mitochondrial (UniProt P40926); test: cross-linking mass spectrometry
[22] = molecular target: Elongation factor 1-alpha 1 (UniProt P68104); test: cross-linking mass spectrometry
[23] = molecular target: Histone H2B type 1-C/E/G (UniProt Q6ZWY9); test: cross-linking mass spectrometry
[24] = molecular target: Large ribosomal subunit protein uL11 (UniProt P30050); test: cross-linking mass spectrometry
[25] = molecular target: Large ribosomal subunit protein uL11m (UniProt Q9Y3B7); test: cross-linking mass spectrometry
[26] = molecular target: Large ribosomal subunit protein uL5 (UniProt P62913); test: cross-linking mass spectrometry
[27] = molecular target: Leucine-rich repeat-containing protein 59 (UniProt Q96AG4); test: cross-linking mass spectrometry
[28] = molecular target: Poly(A) RNA polymerase, mitochondrial (UniProt Q9NVV4); test: cross-linking mass spectrometry
[29] = molecular target: Ribosome-binding protein 1 (UniProt Q9P2E9); test: cross-linking mass spectrometry
[30] = molecular target: Small ribosomal subunit protein uS15 (UniProt P62301); test: cross-linking mass spectrometry
[31] = molecular target: Small ribosomal subunit protein eS27 (UniProt Q6ZWU9); test: cross-link between two proteins; cross-linking mass spectrometry
[32] = molecular target: MICOS complex subunit MIC60 (UniProt Q16891); test: as above
[33] = molecular target: Cytochrome c oxidase assembly factor 7 (UniProt Q96BR5); test: mass-spectrometry hit list; affinity purification or IP with mass spectrometry; cross-linking mass spectrometry
[34] = molecular target: Mitochondrial fission 1 protein (UniProt Q9CQ92); test: cross-link between two proteins; cross-linking mass spectrometry
Chain of Mitochondrial fission 1 protein (Q9CQ92 whole entry): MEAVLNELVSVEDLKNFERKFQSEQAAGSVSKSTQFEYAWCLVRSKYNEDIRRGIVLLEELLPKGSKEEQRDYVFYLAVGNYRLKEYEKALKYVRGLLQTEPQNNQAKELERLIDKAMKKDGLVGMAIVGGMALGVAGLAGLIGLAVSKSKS

[35] = molecular target: Plasma membrane calcium-transporting ATPase 2 (UniProt Q9R0K7); test: as above
Chain of Plasma membrane calcium-transporting ATPase 2 (Q9R0K7 whole entry): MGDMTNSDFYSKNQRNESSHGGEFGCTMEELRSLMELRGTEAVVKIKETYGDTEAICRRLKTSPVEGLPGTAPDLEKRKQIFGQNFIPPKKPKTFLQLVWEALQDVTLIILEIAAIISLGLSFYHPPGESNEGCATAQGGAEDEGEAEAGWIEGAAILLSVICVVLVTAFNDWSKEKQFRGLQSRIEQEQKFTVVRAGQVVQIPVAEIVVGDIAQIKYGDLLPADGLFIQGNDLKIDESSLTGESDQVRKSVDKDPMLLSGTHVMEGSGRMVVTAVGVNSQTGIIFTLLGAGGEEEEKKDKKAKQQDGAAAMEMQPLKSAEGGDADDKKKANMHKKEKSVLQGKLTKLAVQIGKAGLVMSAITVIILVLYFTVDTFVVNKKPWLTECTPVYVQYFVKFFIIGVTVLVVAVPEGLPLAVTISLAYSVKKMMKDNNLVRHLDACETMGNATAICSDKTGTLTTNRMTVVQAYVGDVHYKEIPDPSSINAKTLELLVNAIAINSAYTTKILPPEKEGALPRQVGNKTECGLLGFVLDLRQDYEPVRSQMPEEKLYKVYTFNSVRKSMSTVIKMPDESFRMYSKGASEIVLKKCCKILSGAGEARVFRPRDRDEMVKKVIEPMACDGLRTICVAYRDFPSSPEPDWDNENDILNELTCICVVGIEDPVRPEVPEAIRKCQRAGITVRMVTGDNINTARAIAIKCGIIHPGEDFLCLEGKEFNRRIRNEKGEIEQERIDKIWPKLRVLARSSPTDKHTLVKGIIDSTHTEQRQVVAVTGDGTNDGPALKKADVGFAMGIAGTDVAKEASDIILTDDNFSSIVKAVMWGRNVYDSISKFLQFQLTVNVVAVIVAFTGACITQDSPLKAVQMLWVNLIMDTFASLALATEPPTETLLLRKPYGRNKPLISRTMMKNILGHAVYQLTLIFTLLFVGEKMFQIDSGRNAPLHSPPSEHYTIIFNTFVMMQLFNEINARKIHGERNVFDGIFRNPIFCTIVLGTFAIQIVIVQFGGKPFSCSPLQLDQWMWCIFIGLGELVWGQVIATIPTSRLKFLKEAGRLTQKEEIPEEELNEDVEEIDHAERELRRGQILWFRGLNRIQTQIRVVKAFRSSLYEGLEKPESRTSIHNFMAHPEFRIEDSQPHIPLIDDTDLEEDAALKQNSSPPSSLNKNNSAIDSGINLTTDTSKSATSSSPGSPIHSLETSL

[36] = molecular target: Protein piccolo (UniProt Q9QYX7); test: as above
[37] = molecular target: Ragulator complex protein LAMTOR4 (UniProt Q0VGL1); test: as above
[38] = molecular target: Ras-related C3 botulinum toxin substrate 1 (UniProt P63000); test: as above
[39] = molecular target: Small ribosomal subunit protein RACK1 (UniProt P68040); test: as above
[40] = molecular target: Small ribosomal subunit protein eS19 (UniProt Q9CZX8); test: as above
[41] = molecular target: Small ribosomal subunit protein eS4, X isoform (UniProt P62701); test: as above
[42] = molecular target: Small ribosomal subunit protein uS19 (UniProt P62841); test: as above
[43] = molecular target: Small ribosomal subunit protein uS4 (UniProt Q6ZWN5); test: as above
[44] = molecular target: Syntaxin-1B (UniProt P61264); test: as above
Chain of Syntaxin-1B (P61264 whole entry): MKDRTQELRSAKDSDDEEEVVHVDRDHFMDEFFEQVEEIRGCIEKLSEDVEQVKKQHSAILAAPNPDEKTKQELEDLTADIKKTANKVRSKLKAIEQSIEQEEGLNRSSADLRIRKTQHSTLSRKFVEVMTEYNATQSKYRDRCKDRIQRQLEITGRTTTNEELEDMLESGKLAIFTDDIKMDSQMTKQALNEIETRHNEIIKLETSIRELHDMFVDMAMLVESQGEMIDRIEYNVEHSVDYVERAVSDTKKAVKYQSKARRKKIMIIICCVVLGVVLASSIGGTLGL

[45] = molecular target: Tubulin alpha-1C chain (UniProt Q9BQE3); test: as above
[46] = molecular target: Tubulin beta-2A chain (UniProt Q7TMM9); test: as above
[47] = molecular target: Ubiquitin-like FUBI-ribosomal protein eS30 fusion protein (UniProt P62861); test: as above
[48] = molecular target: Ubiquitin-ribosomal protein eS31 fusion protein (UniProt P62979); test: as above
[49] = molecular target: cAMP-dependent protein kinase catalytic subunit beta (UniProt P68181); test: as above
[50] = molecular target: cAMP-dependent protein kinase type II-beta regulatory subunit (UniProt P31324); test: as above
Chain of cAMP-dependent protein kinase type II-beta regulatory subunit (P31324 whole entry): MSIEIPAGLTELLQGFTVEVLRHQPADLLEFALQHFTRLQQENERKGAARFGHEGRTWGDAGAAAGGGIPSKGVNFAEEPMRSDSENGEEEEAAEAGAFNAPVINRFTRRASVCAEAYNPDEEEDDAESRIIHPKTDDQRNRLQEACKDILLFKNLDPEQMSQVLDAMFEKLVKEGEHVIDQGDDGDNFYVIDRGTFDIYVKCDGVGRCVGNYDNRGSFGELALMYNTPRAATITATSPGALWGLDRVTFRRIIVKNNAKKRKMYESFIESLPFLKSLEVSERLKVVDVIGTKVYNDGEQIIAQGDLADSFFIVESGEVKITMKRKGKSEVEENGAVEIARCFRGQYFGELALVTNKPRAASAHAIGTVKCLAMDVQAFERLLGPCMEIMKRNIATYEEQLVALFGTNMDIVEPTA

Chain of AP-2 complex subunit sigma, P53680 (P53680 whole entry, one chain of several): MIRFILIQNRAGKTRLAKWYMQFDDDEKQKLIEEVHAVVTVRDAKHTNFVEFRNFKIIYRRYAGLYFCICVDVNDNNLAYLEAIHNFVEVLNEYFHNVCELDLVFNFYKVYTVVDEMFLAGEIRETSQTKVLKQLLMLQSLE
Chain of Syntaxin-1A, O35526 (O35526 whole entry): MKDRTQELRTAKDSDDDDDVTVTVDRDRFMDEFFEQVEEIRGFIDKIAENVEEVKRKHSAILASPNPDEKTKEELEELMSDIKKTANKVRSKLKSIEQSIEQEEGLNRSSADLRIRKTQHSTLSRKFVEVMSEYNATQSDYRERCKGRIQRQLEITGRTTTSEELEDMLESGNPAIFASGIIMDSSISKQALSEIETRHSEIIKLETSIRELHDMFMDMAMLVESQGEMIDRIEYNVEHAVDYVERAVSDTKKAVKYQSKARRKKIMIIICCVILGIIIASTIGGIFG
Chain of Tubulin alpha-1A chain, P68369 (P68369 whole entry): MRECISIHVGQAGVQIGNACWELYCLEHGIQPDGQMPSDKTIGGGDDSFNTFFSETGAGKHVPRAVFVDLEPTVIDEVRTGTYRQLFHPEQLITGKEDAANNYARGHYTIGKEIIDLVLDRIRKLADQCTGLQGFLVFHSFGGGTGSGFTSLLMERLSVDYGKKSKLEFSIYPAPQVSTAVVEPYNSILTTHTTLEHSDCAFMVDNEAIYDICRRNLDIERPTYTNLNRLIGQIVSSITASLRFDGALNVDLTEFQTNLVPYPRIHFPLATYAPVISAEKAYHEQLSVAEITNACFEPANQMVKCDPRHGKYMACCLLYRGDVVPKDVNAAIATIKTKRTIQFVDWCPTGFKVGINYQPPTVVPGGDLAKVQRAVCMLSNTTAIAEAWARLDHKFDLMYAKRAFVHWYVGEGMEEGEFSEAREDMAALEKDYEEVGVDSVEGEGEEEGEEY
Chain of Dynein light chain 2, cytoplasmic, Q9D0M5 (Q9D0M5 whole entry): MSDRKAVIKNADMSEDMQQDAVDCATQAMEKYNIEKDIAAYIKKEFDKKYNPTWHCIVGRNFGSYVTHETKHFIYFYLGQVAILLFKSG
Chain of cAMP-dependent protein kinase type II-alpha regulatory subunit, P12367 (P12367 whole entry): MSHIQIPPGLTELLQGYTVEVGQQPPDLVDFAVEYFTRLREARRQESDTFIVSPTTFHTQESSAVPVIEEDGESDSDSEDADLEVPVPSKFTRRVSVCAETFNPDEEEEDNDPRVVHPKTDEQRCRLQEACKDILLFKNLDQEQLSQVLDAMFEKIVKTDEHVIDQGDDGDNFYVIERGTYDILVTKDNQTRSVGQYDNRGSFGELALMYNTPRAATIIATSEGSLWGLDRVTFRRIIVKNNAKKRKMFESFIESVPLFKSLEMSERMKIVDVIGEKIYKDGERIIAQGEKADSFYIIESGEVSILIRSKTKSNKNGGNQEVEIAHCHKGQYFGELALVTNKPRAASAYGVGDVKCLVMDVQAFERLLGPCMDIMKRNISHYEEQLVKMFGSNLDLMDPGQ
Chain of Ras-related protein Rab-14, Q91V41 (Q91V41 whole entry): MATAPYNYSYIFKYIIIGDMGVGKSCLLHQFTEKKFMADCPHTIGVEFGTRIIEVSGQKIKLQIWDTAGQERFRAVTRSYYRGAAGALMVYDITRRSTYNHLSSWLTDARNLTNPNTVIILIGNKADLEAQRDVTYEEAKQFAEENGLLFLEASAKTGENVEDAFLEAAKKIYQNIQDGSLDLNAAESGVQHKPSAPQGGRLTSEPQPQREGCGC

Histone H2A type 1-C, Q93077
listed as a hit [1]: yes

Small ribosomal subunit protein eS1, P61247
listed as a hit [2]: yes

Large ribosomal subunit protein uL14, P62829
listed as a hit [1]: yes

Histone H4, P62805
listed as a hit [3]: yes

Actin-related protein 3B, Q641P0
listed as a hit [4]: yes

Histone H2B type F-S, P57053
listed as a hit [5]: yes

Dihydropyrimidinase-related protein 2, O08553
listed as a hit [6]: yes
listed as a hit [7]: yes

Large ribosomal subunit protein uL10m, Q7Z7H8
listed as a hit [8]: yes

Histone H1.4, P10412
listed as a hit [9]: yes
listed as a hit [10]: yes
listed as a hit [11]: yes
listed as a hit [12]: yes

AP-2 complex subunit sigma, P53680
listed as a hit [13]: yes
listed as a hit [14]: yes

Ubiquitin-ribosomal protein eS31 fusion protein, P62979
listed as a hit [15]: yes
listed as a hit [16]: yes
listed as a hit [17]: yes

Alpha-synuclein, O55042
listed as a hit [18]: yes

Large ribosomal subunit protein uL3, P39023
listed as a hit [19]: yes

Acyl carrier protein, mitochondrial, O14561
listed as a hit [20]: yes
listed as a hit [21]: yes

Actin, cytoplasmic 2, P63261
listed as a hit [22]: yes

Histone H3.3, P84244
listed as a hit [23]: yes

Elongation factor 2, P13639
listed as a hit [24]: yes

Large ribosomal subunit protein mL53, Q96EL3
listed as a hit [25]: yes

Small ribosomal subunit protein uS19, P62841
listed as a hit [26]: yes

Large ribosomal subunit protein uL2, P62917
listed as a hit [27]: yes

Leucine-rich PPR motif-containing protein, mitochondrial, P42704
listed as a hit [28]: yes

Large ribosomal subunit protein uL1, P62906
listed as a hit [29]: yes

Small ribosomal subunit protein eS7, P62082
listed as a hit [30]: yes
listed as a hit [31]: yes

Adenylate kinase 2, mitochondrial, P54819
listed as a hit [32]: yes
listed as a hit [33]: yes

Ras-related protein Rab-14, Q91V41
listed as a hit [34]: yes

P62204
listed as a hit [35]: yes

Dynein light chain 2, cytoplasmic, Q9D0M5
listed as a hit [36]: yes

Ragulator complex protein LAMTOR5, O43504
listed as a hit [37]: yes

Ras-related C3 botulinum toxin substrate 3, P60763
listed as a hit [38]: yes

Small ribosomal subunit protein uS3, P62908
listed as a hit [39]: yes

Small ribosomal subunit protein uS9, P14131
listed as a hit [40]: yes

Small ribosomal subunit protein uS4, P46781
listed as a hit [41]: yes

Small ribosomal subunit protein uS13, P62269
listed as a hit [42]: yes

Small ribosomal subunit protein eS4, P62702
listed as a hit [43]: yes

Small ribosomal subunit protein uS5, P25444
listed as a hit [43]: yes

Syntaxin-1A, O35526
listed as a hit [44]: yes

L-lactate dehydrogenase A chain, P00338
listed as a hit [45]: yes

Tubulin alpha-1A chain, P68369
listed as a hit [46]: yes

Small ribosomal subunit protein uS3, P23396
listed as a hit [47]: yes

Small ribosomal subunit protein uS15, P62277
listed as a hit [48]: yes

Small ribosomal subunit protein eS7, P62081
listed as a hit [48]: yes

cAMP-dependent protein kinase catalytic subunit alpha, P05132
listed as a hit [49]: yes

cAMP-dependent protein kinase type II-alpha regulatory subunit, P12367
listed as a hit [50]: yes
